Compound activity from PubChem BioAssay.
Mcl1-Bid inh = Mcl-1/Bid binding inhibitors, primary screen, biochemical, TR-FRET, 1536-well. AID 1021, 2008. Induced myeloid leukemia cell differentiation protein Mcl-1 (Homo sapiens), Q07820. TR-FRET Mcl-1/Bid-Dy647 peptide binding. 0.97% of 220,000 active. inhibition, % at 21.7 µM;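 active = compounds that cut the binding signal by more than half at the single screening dose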;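 note: His-tagged Mcl-1 with europium anti-His antibody binding Bid BH3 peptide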
Target sequence (Q07820 whole entry, looked up): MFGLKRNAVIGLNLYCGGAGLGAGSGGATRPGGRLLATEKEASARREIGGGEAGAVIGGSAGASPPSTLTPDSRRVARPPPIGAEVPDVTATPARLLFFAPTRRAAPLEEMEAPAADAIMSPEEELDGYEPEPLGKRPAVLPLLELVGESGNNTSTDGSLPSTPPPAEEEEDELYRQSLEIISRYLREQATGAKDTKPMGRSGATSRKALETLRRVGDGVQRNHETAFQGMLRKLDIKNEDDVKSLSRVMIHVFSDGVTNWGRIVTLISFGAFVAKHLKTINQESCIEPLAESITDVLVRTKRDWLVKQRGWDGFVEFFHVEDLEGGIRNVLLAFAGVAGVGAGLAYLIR
eIF4E-4G inh = eIF4E–eIF4G protein interaction inhibitors, primary screen, biochemical, uHTS, TR-FRET, eIF4GI fragment | Eukaryotic translation initiation factor 4E (Mus musculus) + Eukaryotic translation … | TR-FRET eIF4E-eIF4GI(517-606) binding, 2 h | inhibition, % at 21.7 µM | 0.37% of 220,000 active;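 active = inhibition above about 30%, limit read from the data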
Mcl1 Noxa PPI = Mcl-1/Noxa binding inhibitors, primary screen, biochemical, TR-FRET, 1536-well; TR-FRET Mcl-1/Noxa peptide binding, 2 h; inhibition, % at 21.7 µM; 1.5% of 220,000 active; AID 1022, 2008;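 active = compounds that cut the protein-peptide binding signal by more than 50% relative to plate controls in a single-dose test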;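 note: His-tagged Mcl-1 with rhodamine Noxa BH3 peptide and terbium anti-His antibody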
Hck-Nef inh = inhibitors of Nef-activated human Hck kinase, primary screen, biochemical, Z-Lyte FRET, 384-well, Hck-YEEI. Recombinant Hck-YEEI plus Nef, Z-Lyte FRET kinase assay. 0.68% of 220,000 active. Tyrosine-protein kinase HCK (Homo sapiens), P08631. inhibition, % at 20 µM. AID 463187, 2010;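 active = Hck-Nef kinase inhibition above about 50%, limit read from the data; inactive = inhibition below that limit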
Bim-Mcl-1 = inhibitors of Bim peptide binding to Mcl-1, primary screen, biochemical, bead-based flow cytometry, multiplex | inhibition, % at 10 µM | Bim peptide-Mcl-1 binding | AID 1009, 2008 | 0.1% of 190,000 active | Induced myeloid leukemia cell differentiation protein Mcl-1 (Homo sapiens), Q07820; in the data active = inhibition above about 40%
14-3-3 Bad PPI = inhibitors of 14-3-3 zeta/Bad binding, primary screen, biochemical, TR-FRET, bovine 14-3-3 zeta | TR-FRET 14-3-3zeta/Dy647-pBad peptide displacement, 1 h | inhibition, % at 21.7 µM | 0.71% of 220,000 active | AID 781, 2007;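 active = inhibition above about 70%, limit read from the data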
Target sequence (P63103 whole entry, looked up): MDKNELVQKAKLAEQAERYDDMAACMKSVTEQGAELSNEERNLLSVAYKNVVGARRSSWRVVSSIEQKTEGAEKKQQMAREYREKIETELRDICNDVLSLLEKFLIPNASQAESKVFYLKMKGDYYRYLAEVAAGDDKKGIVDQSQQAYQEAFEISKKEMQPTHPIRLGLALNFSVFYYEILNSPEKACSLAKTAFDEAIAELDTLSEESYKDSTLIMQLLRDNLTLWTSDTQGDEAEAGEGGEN
Hck Nef conf = retest of Hck:Nef kinase inhibitor hits, confirmation, biochemical, Z-Lyte FRET, 384-well, p-Tyr peptide counterscreen. shares compounds with Hck-Nef inh. Recombinant Hck-YEEI:Nef, Z-Lyte FRET kinase assay. calls only at 10 µM. 28% of 1,300 active;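 active = average inhibition of at least 50%, with Z-scores no higher than 3 in both the phospho-tyrosine peptide and fluorescence counterscreens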
A number is an active result; – = inactive; · = no result given; + = active, no number; [ ] = dose if it differs, or a comment. Sampled rows, rich in hits. Any-hit rate of the full collection: about 3.5%.

SMILES | Mcl1-Bid inh | eIF4E-4G inh | Mcl1 Noxa PPI | Hck-Nef inh | Bim-Mcl-1 | 14-3-3 Bad PPI | Hck Nef conf
COc1ccc(-c2nc(N3CCOCC3)nc3n[nH]c(N)c23)cc1 | – | – | – | 64 | – | – | +
O=c1cc(C(F)(F)F)[nH]c2ccccc12 | – | – | – | 50 | · | – | –
COC(=O)c1cnc(Oc2c(Cl)cc(N)cc2Cl)cc1C(F)(F)F | – | – | – | – | · | – | ·
CC(=O)OCC1=C(C(=O)O)N2C(=O)C(NC(=O)C(C)Cn3nc(C)c(Cl)c3C)C2SC1 (stereo not drawn) | – | – | – | 70 | – | – | –
COc1ccc(CNS(=O)(=O)c2ccc(F)c(C(=O)Nc3ccc(OC)cc3)c2)cc1 | – | – | 53 | – | – | – | ·
COC(=O)CCCCC1SCC(NC(=O)c2ccccc2)C1=O (stereo not drawn) | – | – | – | – | – | – | ·
O=C(CSc1c2c(nc3ccccc13)CCCC2)NCc1ccco1 | – | – | – | – | – | – | ·
CCc1cc(-c2[nH]ncc2-c2ccc3c(c2)OCO3)c(O)cc1O | – | – | – | 65 | – | – | +
Cc1ccc(CN2CCN(Cc3cnc(N4CCOCC4)s3)CC2CCO)o1 (stereo not drawn) | – | – | – | 61 | – | – | –
COc1ccc(C(=O)Nc2ccccc2-c2nnn(CC(=O)Nc3ccc4c(c3)OCCO4)n2)cc1 | – | – | – | 60 | – | – | –
O=C(c1cccc2cccc(O)c12)N1CCCCC1 | – | – | – | – | – | – | ·
O=[N+]([O-])c1ccc2nc(-c3ccccc3)[nH]c2c1 | – | – | – | – | – | – | ·
O=c1[nH]c(CN2CCN(c3ccccc3)CC2)nc2scc(-c3ccccc3)c12 | – | – | – | – | – | – | ·
O=C(COc1nncc2ccccc12)Nc1ccc(F)c(F)c1 | – | – | – | – | – | – | ·
Cc1ccc(NC(=O)CCC(=O)N/N=C/c2cccs2)cc1C | – | – | – | – | – | – | ·
NS(=O)(=O)c1ccc(CNS(=O)(=O)c2cc(C(=O)O)ccc2Cl)cc1 | – | – | – | 63.2 | – | – | –
COc1cc(C(Nc2ccccn2)c2ccc3ccc(C)nc3c2O)cc(OC)c1O (stereo not drawn) | – | – | 93 | – | – | – | ·
CCCCOc1ccc(C(=O)N/C(=C\c2ccc([N+](=O)[O-])cc2)C(=O)OCc2ccco2)cc1 | – | – | – | – | 58 | – | ·
Cc1cnc(NC(=O)CSc2nc3ccccc3s2)s1 | – | – | – | – | – | – | ·
Cn1c(N)c(C(=O)Nc2ccc3ccccc3c2)sc1=S | – | – | 66 | – | – | – | ·
O=C(Cc1cccs1)N/N=C/C=C\c1ccco1 | – | – | 90 | – | – | – | ·
COc1ccc(CN2CCNC(=O)C2CC(=O)NCCSc2nccn2C)cc1OC (stereo not drawn) | – | – | – | – | – | – | ·
COc1cccc(NC(C)(C)c2nnnn2-c2c(C)cccc2C)c1 | 52 | – | – | – | · | – | ·
Cn1cc(CN2CCN(Cc3ccccc3)CC2)c(-c2cccc(Cl)c2)n1 | – | – | – | – | – | – | ·
Cc1cc(/C=C2\SC(=Nc3ccc(F)cc3)NC2=O)c(C)n1-c1ccc(S(N)(=O)=O)cc1 | – | – | – | 65 | – | – | +
SMILES | Mcl1-Bid inh | eIF4E-4G inh | Mcl1 Noxa PPI | Hck-Nef inh | Bim-Mcl-1 | 14-3-3 Bad PPI | Hck Nef conf
CC1=N/C(=C/c2ccco2)C(=O)O1 | – | – | – | 58.5 | – | – | –
COc1ccccc1NC(=O)CC1S/C(=N/N=C2\CCCc3ccccc32)NC1=O (stereo not drawn) | – | – | – | – | – | – | ·
CCCCn1c(=NC(=O)c2ccco2)c(C(=O)OCC)cc2c(=O)n3cccc(C)c3nc21 | – | – | – | – | · | – | ·
Cc1ccc(N(C(C)C(=O)Nc2cccc(N(C)S(C)(=O)=O)c2)S(C)(=O)=O)cc1 (stereo not drawn) | – | – | – | – | – | – | ·
CCOC(=O)c1cc(-c2ccc(OC)cc2)nn1-c1ccc(C(=O)O)cc1 | – | – | – | – | – | – | ·
CC(=O)Nc1sc(N/N=C/c2ccc(O)cc2)nc1-c1ccc(C)cc1 | – | – | 89.2 | 68.7 | · | – | –
COc1cc(NC(=S)Nc2ncccc2C)cc(OC)c1OC | – | – | – | – | – | – | ·
CCCCNC(=O)C(c1ccc(OCC(=O)OC)c(C(=O)OC)c1)N(CCOC)C(=O)CCCCCN1C(=O)NC(c2ccc(-c3ccccc3)cc2)C(C(=O)OCc2ccccc2)=C1C (stereo not drawn) | – | – | – | – | · | – | ·
Cc1ccc(NC(=O)CN2C(=O)S/C(=C\c3cc(C)n(-c4ccc(C(=O)O)cc4)c3C)C2=O)cc1 | – | – | – | – | – | – | ·
CCn1c2ccccc2c2cc(NC(=O)C(=O)N3CCOCC3)ccc21 | – | – | – | – | – | – | ·
CC1=C(C#N)C(=O)N(C2CCS(=O)(=O)C2)C(=O)/C1=C\c1ccc(C)o1 (stereo not drawn) | – | 38 | 93 | – | · | – | ·
COc1cc([N+](=O)[O-])cc(/C=N/NC(=O)c2cc(-c3ccccc3)nc3ccccc23)c1O | – | – | – | – | · | – | ·
N=c1c2c(-c3ccccc3)c(-c3ccccc3)oc2ncn1CCN1CCOCC1 | – | – | – | 78 | – | – | +
O=C(Cn1nc(C(=O)O)c2ccccc2c1=O)Nc1nc(-c2ccccc2)cs1 | – | – | – | 52.1 | · | – | –
Cn1c(N)c(C(=O)Nc2ccccc2F)sc1=S | – | – | – | – | · | – | ·
COc1cc(/C=N/N=C2/C(=O)Nc3ccccc32)ccc1O | – | – | – | – | – | – | ·
COc1ccc(Cn2c(=O)[nH]c3cc(C(=O)NCCCOC(C)C)ccc3c2=O)cc1 | – | – | – | – | – | – | ·
O=C(Nc1c2ccccc2nc2ccccc12)C(Cl)(Cl)Cl | 53 | – | – | 71 | – | 80[fluorescence artefact?] | –
COCCN=c1scc(-c2ccco2)n1/N=C/c1ccc(O)c(O)c1O | – | 45 | 103 | 59 | – | – | +
CCC(C)Nc1nc(N)c([N+](=O)[O-])c(Nc2cc(OC)ccc2OC)n1 (stereo not drawn) | – | – | – | 52 | · | – | –
CCOC(=O)C1=NOC(C(=O)NN(C)c2ncc(C(F)(F)F)cc2Cl)C1 (stereo not drawn) | – | – | – | 60 | – | – | –
COc1cc2c(C#N)c(N3CCCC3)nc(N)c2c(N)n1 | – | – | – | 63 | · | – | +
Cc1c(Cl)cccc1NC(=O)CCC(=O)N/N=C/c1ccc[nH]1 | – | – | – | – | – | – | ·
C=CCCCCCCCC(=O)OC | – | – | – | – | – | – | ·
COc1ccc(C(=O)N/C(=C\c2ccccc2)C(=O)NC(CC(C)C)C(=O)O)cc1 (stereo not drawn) | – | – | – | 60 | – | – | –
